Numbering of substitutions follows the chain as printed.
Experiments:
Test in all cases: yeast three-hybrid, YBZ-1, SC-Leu-His + 0.5 mM 3-AT, 4 days
Conditions in all cases: tags: N-Gal4 AD-HA kept; label: inside an RPR1-promoter hybrid RNA with tandem MS2 sites; ssRNA
PUM1 PUF domain R6-EWG = target: T1, PUM1 PUF domain R6-EWG (Homo sapiens, UniProt Q14671 828-1176, N1043E;Y1044W;Q1047G)
T1 sequence: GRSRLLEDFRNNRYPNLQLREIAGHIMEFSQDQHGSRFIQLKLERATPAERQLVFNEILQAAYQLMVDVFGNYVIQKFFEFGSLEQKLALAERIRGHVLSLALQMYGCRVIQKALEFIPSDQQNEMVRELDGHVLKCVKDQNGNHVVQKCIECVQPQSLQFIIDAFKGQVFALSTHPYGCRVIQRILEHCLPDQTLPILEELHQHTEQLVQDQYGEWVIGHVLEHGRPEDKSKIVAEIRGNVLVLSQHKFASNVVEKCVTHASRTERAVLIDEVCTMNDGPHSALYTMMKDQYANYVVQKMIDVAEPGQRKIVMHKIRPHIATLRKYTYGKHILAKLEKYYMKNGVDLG
In short: (§1)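 The interaction score is the log change in variant frequency from input to selection. Scores were computed in log2 with a pseudocount of 1 for absent variants, using Illumina sequencing of PCR-amplified repeat regions. The input came from four days on SC-Leu and the selection from four days on SC-Leu-His + 0.5 mM 3-AT. The cells were strain YBZ-1 (LexA–MS2 coat fusion, HIS3 reporter) co-expressing Pumilio-1 PUF domain libraries and matching RNA elements from a centromeric plasmid.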

PUM1 PUF domain R6-VWM = target: T2, PUM1 PUF domain R6-VWM (Homo sapiens, UniProt Q14671 828-1176, N1043V;Y1044W;Q1047M)
T2 sequence: T1 sequence with E216V, G220M
In short: as §1

PUM1 PUF domain R6-RYG = target: T3, PUM1 PUF domain R6-RYG (Homo sapiens, UniProt Q14671 828-1176, N1043R;Q1047G)
T3 sequence: T1 sequence with E216R, W217Y
In short: as §1

PUM1 PUF domain R6-AWV = target: T4, PUM1 PUF domain R6-AWV (Homo sapiens, UniProt Q14671 828-1176, N1043A;Y1044W;Q1047V)
T4 sequence: T1 sequence with E216A, G220V
In short: as §1

PUM1 PUF domain R8-QFR = PUM1 PUF domain R8-QFR (Homo sapiens, UniProt Q14671 828-1176, N1122Q;Y1123F;Q1126R)
In short: as §1

PUM1 PUF domain R8-QYP = PUM1 PUF domain R8-QYP (Homo sapiens, UniProt Q14671 828-1176, N1122Q;Q1126P)
In short: as §1

PUM1 PUF domain R8-RRR = PUM1 PUF domain R8-RRR (Homo sapiens, UniProt Q14671 828-1176, N1122R;Y1123R;Q1126R)
In short: as §1

PUM1 PUF domain R4-CMN = PUM1 PUF domain R4-CMN (Homo sapiens, UniProt Q14671 828-1176, N971C;H972M;Q975N)
In short: as §1

PUM1 PUF domain R8-RRY = PUM1 PUF domain R8-RRY (Homo sapiens, UniProt Q14671 828-1176, N1122R;Y1123R;Q1126Y)
In short: as §1

PUM1 PUF domain R6-DWG = target: T5, PUM1 PUF domain R6-DWG (Homo sapiens, UniProt Q14671 828-1176, N1043D;Y1044W;Q1047G)
T5 sequence: T1 sequence with E216D
In short: as §1

PUM1 PUF domain R3-IFR = PUM1 PUF domain R3-IFR (Homo sapiens, UniProt Q14671 828-1176, C935I;R936F;Q939R)
In short: as §1

PUM1 PUF domain R3-RRP = PUM1 PUF domain R3-RRP (Homo sapiens, UniProt Q14671 828-1176, C935R;Q939P)
In short: as §1

PUM1 PUF domain R4-QPA = PUM1 PUF domain R4-QPA (Homo sapiens, UniProt Q14671 828-1176, N971Q;H972P;Q975A)
In short: as §1

PUM1 PUF domain R5-GSE = PUM1 PUF domain R5-GSE (Homo sapiens, UniProt Q14671 828-1176, C1007G;R1008S;Q1011E)
In short: as §1

PUM1 PUF domain R7-LSV = PUM1 PUF domain R7-LSV (Homo sapiens, UniProt Q14671 828-1176, S1079L;N1080S;E1083V)
In short: as §1

PUM1 PUF domain R7-LYW = PUM1 PUF domain R7-LYW (Homo sapiens, UniProt Q14671 828-1176, S1079L;N1080Y;E1083W)
In short: as §1

PUM1 PUF domain R2-KLV = PUM1 PUF domain R2-KLV (Homo sapiens, UniProt Q14671 828-1176, N899K;Y900L;Q903V)
In short: as §1

[1] = target: T6, PUM1 PUF domain R1-QFR R2-VFQ R6-SWD (Homo sapiens, UniProt Q14671 828-1176, S863Q;R864F;Q867R;N899V;Y900F;N1043S;Y1044W;Q1047D)
T6 sequence: T1 sequence with S36Q, R37F, Q40R, N72V, Y73F, E216S, G220D
In short: as §1

## GGCUAGAACUAGUGGAUCCCCCGGCGCCCGGCGGCUCGAGCCCGGGUAAGUGAAAAUAGUCUGCAUGCCGCCGGGCGCCAUGCCUGCAGGUCGACUCUAGAAAACAUG
PUM1 PUF domain R6-EWG
  binding signal: 1.75 log2 enrichment (interaction score)
PUM1 PUF domain R6-VWM
  binding signal: 6.06 log2 enrichment (interaction score)
PUM1 PUF domain R6-RYG
  binding signal: 0.78 log2 enrichment (interaction score)
PUM1 PUF domain R6-AWV
  binding signal: 2.78 log2 enrichment (interaction score)

## GGCUAGAACUAGUGGAUCCCCCGGCGCCCGGCGGCUCGAGCCCGGGUAAGUGUAAAUAGUCUGCAUGCCGCCGGGCGCCAUGCCUGCAGGUCGACUCUAGAAAACAUG
PUM1 PUF domain R6-EWG
  binding signal: 4.03 log2 enrichment (interaction score)
PUM1 PUF domain R6-VWM
  binding signal: 4.44 log2 enrichment (interaction score)
PUM1 PUF domain R8-QFR
  binding signal: 4.27 log2 enrichment (interaction score)
PUM1 PUF domain R8-QYP
  binding signal: 2.62 log2 enrichment (interaction score)
PUM1 PUF domain R8-RRR
  binding signal: 5.23 log2 enrichment (interaction score)
PUM1 PUF domain R4-CMN
  binding signal: 3.59 log2 enrichment (interaction score)
PUM1 PUF domain R6-RYG
  binding signal: 2.84 log2 enrichment (interaction score)
PUM1 PUF domain R8-RRY
  binding signal: 0.87 log2 enrichment (interaction score)
PUM1 PUF domain R6-DWG
  binding signal: 4.07 log2 enrichment (interaction score)

## GGCUAGAACUAGUGGAUCCCCCGGCGCCCGGCGGCUCGAGCCCGGGUAAGUGUAAGUAGUCUGCAUGCCGCCGGGCGCCAUGCCUGCAGGUCGACUCUAGAAAACAUG
PUM1 PUF domain R3-IFR
  binding signal: 5.53 log2 enrichment (interaction score)

## GGCUAGAACUAGUGGAUCCCCCGGCGCCCGGCGGCUCGAGCCCGGGUAAGUGUAAUUAGUCUGCAUGCCGCCGGGCGCCAUGCCUGCAGGUCGACUCUAGAAAACAUG
PUM1 PUF domain R3-IFR
  binding signal: 3.8 log2 enrichment (interaction score)
PUM1 PUF domain R3-RRP
  binding signal: 4.3 log2 enrichment (interaction score)

## GGCUAGAACUAGUGGAUCCCCCGGCGCCCGGCGGCUCGAGCCCGGGUAAGUGUAUAUAGUCUGCAUGCCGCCGGGCGCCAUGCCUGCAGGUCGACUCUAGAAAACAUG
PUM1 PUF domain R4-QPA
  binding signal: 3.55 log2 enrichment (interaction score)

## GGCUAGAACUAGUGGAUCCCCCGGCGCCCGGCGGCUCGAGCCCGGGUAAGCGUAAAUAGUCUGCAUGCCGCCGGGCGCCAUGCCUGCAGGUCGACUCUAGAAAACAUG
PUM1 PUF domain R8-QFR
  binding signal: 5.16 log2 enrichment (interaction score)
PUM1 PUF domain R8-RRR
  binding signal: 5.62 log2 enrichment (interaction score)
PUM1 PUF domain R8-RRY
  binding signal: 2.72 log2 enrichment (interaction score)

## GGCUAGAACUAGUGGAUCCCCCGGCGCCCGGCGGCUCGAGCCCGGGUAAGUGUGAAUAGUCUGCAUGCCGCCGGGCGCCAUGCCUGCAGGUCGACUCUAGAAAACAUG
PUM1 PUF domain R5-GSE
  binding signal: 3.41 log2 enrichment (interaction score)

## GGCUAGAACUAGUGGAUCCCCCGGCGCCCGGCGGCUCGAGCCCGGGUAAGUUUAAAUAGUCUGCAUGCCGCCGGGCGCCAUGCCUGCAGGUCGACUCUAGAAAACAUG
PUM1 PUF domain R7-LSV
  binding signal: 4.05 log2 enrichment (interaction score)
PUM1 PUF domain R7-LYW
  binding signal: 4.45 log2 enrichment (interaction score)

## GGCUAGAACUAGUGGAUCCCCCGGCGCCCGGCGGCUCGAGCCCGGGUAAGUGUAAAGAGUCUGCAUGCCGCCGGGCGCCAUGCCUGCAGGUCGACUCUAGAAAACAUG
PUM1 PUF domain R2-KLV
  binding signal: 6.33 log2 enrichment (interaction score)

## GGCUAGAACUAGUGGAUCCCCCGGCGCCCGGCGGCUCGAGCCCGGGUAAGUGGAAAACGUCUGCAUGCCGCCGGGCGCCAUGCCUGCAGGUCGACUCUAGAAAACAUG
[1]
  binding signal: 5 log2 enrichment (interaction score)
